Results on seven compounds are retold here after PubChem BioAssay (NCATS).

SMILES strings stand for the structures. Records with an inconclusive call do not appear. Values without a mark were called inactive. Calls of active or inactive are those of the source. Calls follow the shape of the dose curve; as a rule, active = well fitted curve in the direction sought with a large enough effect; inconclusive = small, poorly fitted or top-dose-only effect, or another doubt; inactive = no such curve, though single readings can be large; an effect the other way counts as inactive or inconclusive.

Assay [1] in a line: Quantitative High-Throughput drug screen in 47 multiple myeloma cell lines against the NCATS MIPE library collection: Karpas620_DSMZ cell viability assay (AID 1918959). Also: nearly all actives have a fitted effect of over 30% in size. Also: potency is read from the fitted curve at half-maximal effect. The essentials: (§1)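 Luminescent ATP measurement with CellTiter-Glo gives viability, scaled between DMSO-only wells (100%) and media-only wells (0%). Cells, 500 per well, faced library compounds for 48 hours at 37C.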

Assay [2] in a line: Quantitative High-Throughput drug screen in 47 multiple myeloma cell lines against the NCATS MIPE library collection: Karpas417_ECACC cell viability assay (AID 1918961). Also: potency is read from the fitted curve at half-maximal effect. The note with it: Karpas417 myeloma viability, CellTiter-Glo ATP luminescence, 48 h; viability (% of DMSO): at 45.8 µM (top of the series). An outline of the steps: (§2)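 Steps: seed 500 cells per well; pin-transfer MIPE 4.0 library; incubate 48 h at 37C, 5% CO2, humidified; add CellTiter-Glo, 5 min room temperature; read luminescence.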

The nature of assay [3]: Quantitative High-Throughput drug screen in 47 multiple myeloma cell lines against the NCATS MIPE library collection: JIM3_ECACC cell viability assay (AID 1918963; also: nearly all actives have a fitted effect of over 35% in size; also: potency is read from the fitted curve at half-maximal effect). The essentials:
as §1

A short description of assay [4]: Quantitative High-Throughput drug screen in 47 multiple myeloma cell lines against the NCATS MIPE library collection: JIM1_ECACC cell viability assay (AID 1918964; also: potency is read from the fitted curve at half-maximal effect). An outline of the steps: (§3)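 Relative luminescence from CellTiter-Glo served as the viability signal, referenced to DMSO-treated (100%) and cell-free medium (0%) controls. Treatment lasted 48 hours at 37C with 500 cells per well.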

The nature of assay [5]: Quantitative High-Throughput drug screen in 47 multiple myeloma cell lines against the NCATS MIPE library collection: H1112_PLB cell viability assay (AID 1918967; also: nearly all actives have a fitted effect of over 30% in size; also: potency is read from the fitted curve at half-maximal effect). The essentials:
as §3

Assay [6] in a line: Quantitative High-Throughput drug screen in 47 multiple myeloma cell lines against the NCATS MIPE library collection: KMS27_JCRB cell viability assay (AID 1918970). Also: nearly all actives have a fitted effect of over 30% in size. Also: potency is read from the fitted curve at half-maximal effect. As to conditions: KMS27 myeloma cells, CellTiter-Glo ATP viability, 48 h; viability (% of DMSO): at 45.8 µM (top of the series). An outline of the steps: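 ATP-based viability (CellTiter-Glo luminescence) is measured in cells treated 48 h with approved and investigational drugs at 37 °C. Controls are DMSO-only wells for full viability and media-only wells for none.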
On the technique in general: Cellular ATP, detected with luciferase, serves as a proxy for viable cell number.

Assay [7] in a line: Quantitative High-Throughput drug screen in 47 multiple myeloma cell lines against the NCATS MIPE library collection: KMS12BM_JCRB cell viability assay (AID 1918971). Also: nearly all actives have a fitted effect of over 35% in size. Also: potency is read from the fitted curve at half-maximal effect. The essentials:
(§4)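 Approved and investigational drugs from MIPE 4.0 were added by pin tool to 500 cells per well. After 48 hours at 37C, ATP-based CellTiter-Glo luminescence indicated remaining viability.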

Assay [8] in a line: Quantitative High-Throughput drug screen in 47 multiple myeloma cell lines against the NCATS MIPE library collection: KMS12PE_JCRB cell viability assay (AID 1918972). Also: nearly all actives have a fitted effect of over 30% in size. Also: potency is read from the fitted curve at half-maximal effect. An outline of the steps: as §2
Assay [9] in a line: Quantitative High-Throughput drug screen in 47 multiple myeloma cell lines against the NCATS MIPE library collection: KMS26_JCRB cell viability assay (AID 1918975). Also: nearly all actives have a fitted effect of over 45% in size. Also: potency is read from the fitted curve at half-maximal effect. The essentials:
as §4

Assay [10] in a line: Quantitative High-Throughput drug screen in 47 multiple myeloma cell lines against the NCATS MIPE library collection: MOLP8_DSMZ cell viability assay (AID 1918977). Also: nearly all actives have a fitted effect of over 45% in size. The essentials: (§5)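 Inhibition of viability over 48 h was scored by ATP content (CellTiter-Glo) in 500-cell wells. Zero and full viability were defined by media-only and DMSO-only wells.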
Assay [11] is described as follows: Quantitative High-Throughput drug screen in 47 multiple myeloma cell lines against the NCATS MIPE library collection: NCIH929_DSMZ cell viability assay (AID 1918978). Also: nearly all actives have a fitted effect of over 35% in size. Also: potency is read from the fitted curve at half-maximal effect. An outline of the steps:
as §5

The nature of assay [12]: Quantitative High-Throughput drug screen in 47 multiple myeloma cell lines against the NCATS MIPE library collection: KMM1_JCRB cell viability assay (AID 1918960). Also: nearly all actives have a fitted effect of over 30% in size. Also: potency is read from the fitted curve at half-maximal effect. An outline of the steps: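 Myeloma cells at 500 per well in 1536-well format treated with MIPE 4.0 library by pin transfer for 48 h at 37C, 5% CO2. Viability from ATP luminescence (CellTiter-Glo), normalized to DMSO (100%) and media-only (0%) wells.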

A short description of assay [13]: Quantitative High-Throughput drug screen in 47 multiple myeloma cell lines against the NCATS MIPE library collection: INA6_PLB cell viability assay (AID 1918965; also: nearly all actives have a fitted effect of over 55% in size; also: potency is read from the fitted curve at half-maximal effect). The essentials: as §2
A short description of assay [14]: Quantitative High-Throughput drug screen in 47 multiple myeloma cell lines against the NCATS MIPE library collection: JJN3_DSMZ cell viability assay (AID 1918966; also: nearly all actives have a fitted effect of over 50% in size; also: potency is read from the fitted curve at half-maximal effect). An outline of the steps: as §3
A short description of assay [15]: Quantitative High-Throughput drug screen in 47 multiple myeloma cell lines against the NCATS MIPE library collection: Karpas25_ECACC cell viability assay (AID 1918968; also: potency is read from the fitted curve at half-maximal effect; nearly all actives have a fitted effect of over 35% in size). The essentials: as §3
Assay [16] can be described thus: Quantitative High-Throughput drug screen in 47 multiple myeloma cell lines against the NCATS MIPE library collection: KMS20_JCRB cell viability assay (AID 1918973). Also: nearly all actives have a fitted effect of over 45% in size. Also: potency is read from the fitted curve at half-maximal effect. The essentials: as §3
Assay [17] is described as follows: Quantitative High-Throughput drug screen in 47 multiple myeloma cell lines against the NCATS MIPE library collection: OCIMY1_PLB cell viability assay (AID 1918979). Also: nearly all actives have a fitted effect of over 35% in size. Also: potency is read from the fitted curve at half-maximal effect. An outline of the steps: as §5
A short description of assay [18]: Quantitative High-Throughput drug screen in 47 multiple myeloma cell lines against the NCATS MIPE library collection: KMS21BM_JCRB cell viability assay (AID 1918974). Also: potency is read from the fitted curve at half-maximal effect. The note with it: ATP luminescence, 48 h; viability: at 45.8 µM (top of the series). An outline of the steps: as §3
The nature of assay [19]: Quantitative High-Throughput drug screen in 47 multiple myeloma cell lines against the NCATS MIPE library collection: MMM1_PLB cell viability assay (AID 1918976). Also: nearly all actives have a fitted effect of over 35% in size. Also: potency is read from the fitted curve at half-maximal effect. The essentials:
as §5

Assay [20] in a line: Quantitative High-Throughput drug screen in 47 multiple myeloma cell lines against the NCATS MIPE library collection: KHM11_PLB cell viability assay (AID 1918962). The essentials:
as §1

Regarding `CC(=O)OC[C@@H]1O[C@@H](n2ccc(=O)[nH]c2=O)[C@H](OC(C)=O)[C@H]1OC(C)=O`, the Potency result in assay [1], in assay [2], in assay [3], in [4], in assay [5] and in assay [6] was “inactive” each time. Also, the Potency entry in [7], in assay [8], in assay [9], in assay [10] and in assay [11] was “inactive” each time.

In the case of `CON=C(C(=O)N[C@@H]1C(=O)N2C(C(=O)O)=C(CSC(=O)c3ccco3)CS[C@H]12)c1csc(N)n1`, the Potency result in assay [1], in assay [12], in assay [13], in [14], in assay [7] and in assay [16] was “inactive” each time. The Potency entry in [9] and in assay [17] was “inactive” in each case. For the same compound, in assay [15], the Potency is 16.6 µM (active).

For the compound `COc1ccc(CCC(=O)c2c(O)cc(O[C@@H]3O[C@H](CO)[C@@H](O)[C@H](O)[C@@H]3O[C@@H]3O[C@@H](C)[C@H](O)[C@@H](O)[C@@H]3O)cc2O)cc1O`, the Potency result in assay [1], in [2], in [6], in assay [7], in [8] and in assay [18] was “inactive” in each case. The Potency entry in assay [9], in assay [19] and in [17] was “inactive” each time. In addition, the Potency in [3] is 18.7 µM (active).

Take `CC(N[C@H]1CCCC[C@H]1NC(=O)c1ccc(Cl)cc1)c1cccc2ccccc12` (stereo not given in full): the Potency in assay [1] was 0.132 µM (active); in [2], 0.0469 µM (active); in [5], 20.9 µM (active); in [15], 14.8 µM (active); in [6] it was 0.118 µM (active). Further, the Potency entry in assay [9] and in assay [10] was “inactive” in each case.

Consider `C[C@]12CC[C@@H]3c4ccc(O)cc4CC[C@H]3[C@H]1CC[C@H]2O`, for which the Potency in [1] is 4.18 µM (active); in assay [20], 4.69 µM (active); in assay [3], 14.8 µM (active); in assay [4], 5.9 µM (active); in [13], 8.33 µM (active); in [14], 23.5 µM (active). Also, the Potency was 8.33 µM (active) in assay [5]; 10.5 µM (active) in assay [15]; 33.2 µM (active) in assay [7]; 18.7 µM (active) in assay [16]; 3.32 µM (active) in assay [18]; 5.9 µM (active) in assay [9]. Further, the Potency in [19] is 16.6 µM (active).

Take `CC1=C(C(=O)Nc2cc3cn[nH]c3cc2F)C(c2ccc(Cl)cc2F)N=C(c2ccnc(Cl)c2)N1` (stereo not given): the Potency in [1] is 18.7 µM (active); in assay [12], 20.9 µM (active); in assay [4] it was 16.6 µM (active); in assay [13], 10.5 µM (active); in [5], 18.7 µM (active); in assay [15] it was 14.8 µM (active). Further, the values for the Potency in assay [6], in assay [8] and in assay [11] were 29.6 µM (active), 16.6 µM (active) and 14.8 µM (active), respectively. For the same compound, the Potency result in [9] was “inactive”.

For `CCOC(=O)[C@H](CCc1ccccc1)N[C@@H](C)C(=O)N1[C@@H](C(=O)O)C[C@H]2CCC[C@@H]21`, the Potency in [1] is 8.33 µM (active); in assay [20], 9.35 µM (active); in assay [3] it was 13.2 µM (active); in assay [4] it was 5.26 µM (active); in assay [13] it was 7.43 µM (active); in assay [5], 14.8 µM (active). For the same compound, the Potency in [15] is 7.43 µM (active); in assay [6], 7.43 µM (active); in assay [7], 23.5 µM (active); in [8], 7.43 µM (active); in [16], 4.69 µM (active); in assay [18] it was 5.26 µM (active). Also, the Potency was 18.7 µM (active) in assay [19], 7.43 µM (active) in assay [11] and 26.4 µM (active) in [17].
